In PubChem BioAssay (NCATS):
Records with an inconclusive call do not appear. Active and inactive are the calls of the source. Unless noted, calls come from the whole dose curve; as a rule, active = well fitted curve in the direction sought with a large enough effect; inconclusive = small, poorly fitted or top-dose-only effect, or another doubt; inactive = no such curve, though single readings can be large; an effect the other way counts as inactive or inconclusive.

How the values were obtained:
[1] = AP1 Signaling Pathway (AID 357; active = well fitted curve in either direction with a large enough effect, not every such curve was filed as active;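 note: ME-180 reporter cells stimulated with EGF at its EC50 level; % is set by controls: 0 for no effect and ±100 for the full control effect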); conditions: ME-180 (cervical carcinoma) AP-1-bla reporter, EGF-induced, beta-lactamase ratio, 5 h; at 38 µM (top of the series)
Summary of the method: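 Modulation of EGF-driven AP-1 transcription was assessed with a beta-lactamase reporter in ME-180 cells. Compound and EC50 EGF were co-incubated 5 hours at 37 °C before 2.5-hour CCF4 loading at room temperature and dual-emission reading.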

[2] = target: Cytochrome P450 1A2 (Homo sapiens) (UniProt P05177); test: p450-cyp1a2 (AID 410; calls by dose curve;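 note: -100% = full effect of reference inhibitor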)
Chain of Cytochrome P450 1A2 (Homo sapiens) (P05177 whole entry, looked up): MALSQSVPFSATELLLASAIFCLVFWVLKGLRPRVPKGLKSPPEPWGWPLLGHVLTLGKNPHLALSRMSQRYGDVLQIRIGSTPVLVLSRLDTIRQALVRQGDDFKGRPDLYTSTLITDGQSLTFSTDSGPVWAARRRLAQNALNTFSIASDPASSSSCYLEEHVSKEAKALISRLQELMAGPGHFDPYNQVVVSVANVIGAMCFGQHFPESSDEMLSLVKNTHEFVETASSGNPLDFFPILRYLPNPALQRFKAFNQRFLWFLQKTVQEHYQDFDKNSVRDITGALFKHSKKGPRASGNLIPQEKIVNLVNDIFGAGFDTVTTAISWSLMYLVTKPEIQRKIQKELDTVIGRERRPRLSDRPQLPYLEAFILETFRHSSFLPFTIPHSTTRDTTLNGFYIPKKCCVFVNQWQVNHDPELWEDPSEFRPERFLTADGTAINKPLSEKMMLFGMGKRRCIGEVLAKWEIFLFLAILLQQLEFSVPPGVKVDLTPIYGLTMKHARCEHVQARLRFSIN
Summary of the method: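 20nM CYP1A2, 100uM Luciferin-ME (=Km), 100mM KPO4; cpd 10 min RT; +NADPH regen, 60 min RT; stop/detect 20 min; luminescence. Normalized to furafylline 57 uM = full inhibition.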

[3] = NFAT Signaling Pathway (AID 444; active = well fitted curve in either direction with a large enough effect, not every such curve was filed as active;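 note: carbachol stimulus at about its EC50 of 1 µM final; % is set by controls: 0 for no effect and ±100 for the full control effect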); conditions: Jurkat NFAT-bla M1, carbachol, beta-lactamase ratio, 5 h; at 38 µM (top of the series)
Summary of the method: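 Read-out: CCF4 FRET ratio (460 nm/530 nm) after 1 h RT dye loading, used for %activity and AC50 from titration series. Cells: Jurkat NFAT-β-lactamase/M1 line, treated with compound plus 1 uM carbachol for 5 h, 37 °C.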

[4] = target: Glucocorticoid receptor (Homo sapiens) (UniProt P04150); test: GR-GFP Redistribution (AID 450;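 active = compounds whose dose series gives a full or clear partial fitted curve of increased nuclear translocation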; note: potency is the fitted concentration of half-maximal effect); conditions: U2OS GR-GFP nuclear translocation, laser cytometry, 2 h
Chain of Glucocorticoid receptor (Homo sapiens) (P04150 whole entry, looked up, the tested form may be a part): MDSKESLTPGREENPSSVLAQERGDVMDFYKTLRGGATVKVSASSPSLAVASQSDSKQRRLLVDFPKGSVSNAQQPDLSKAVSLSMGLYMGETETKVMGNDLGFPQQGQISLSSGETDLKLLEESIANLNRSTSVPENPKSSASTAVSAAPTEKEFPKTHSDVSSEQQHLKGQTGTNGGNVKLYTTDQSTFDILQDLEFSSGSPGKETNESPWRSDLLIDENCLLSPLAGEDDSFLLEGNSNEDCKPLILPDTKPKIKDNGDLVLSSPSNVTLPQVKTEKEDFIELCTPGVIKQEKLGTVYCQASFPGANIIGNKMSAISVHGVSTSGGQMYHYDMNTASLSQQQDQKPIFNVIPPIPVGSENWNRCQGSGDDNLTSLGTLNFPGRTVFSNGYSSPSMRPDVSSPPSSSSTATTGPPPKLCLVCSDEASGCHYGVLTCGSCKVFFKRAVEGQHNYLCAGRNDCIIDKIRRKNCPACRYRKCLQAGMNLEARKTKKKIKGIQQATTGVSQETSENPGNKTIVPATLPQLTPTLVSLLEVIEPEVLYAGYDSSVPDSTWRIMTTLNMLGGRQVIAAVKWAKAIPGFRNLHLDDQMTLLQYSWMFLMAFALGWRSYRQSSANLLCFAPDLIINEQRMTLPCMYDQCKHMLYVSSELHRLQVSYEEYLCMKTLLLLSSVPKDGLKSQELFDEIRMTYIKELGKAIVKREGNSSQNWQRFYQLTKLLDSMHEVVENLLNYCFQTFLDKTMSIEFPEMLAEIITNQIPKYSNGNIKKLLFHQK

[5] = target: Glucocorticoid receptor (Homo sapiens) (UniProt P04150); test: GR-EFC Redistribution (AID 451; calls by dose curve; note: potency is the fitted concentration of half-maximal effect); conditions: CHO-K1 GR-EFC translocation, beta-gal luminescence, 2 h
Summary of the method: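 Translocation of GR-ED fusion to nuclear EA restores b-gal, read by luminescence after 1 h room-temperature detection. Engineered CHO-K1 biosensor cells, 1,000/well, exposed 2 h at 37 C to titrations up to 46 uM final.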

[6] = target: Mitogen-activated protein kinase 10 (Mus musculus) (UniProt Q61831); test: JNK3 AlphaScreen Assay (AID 530; active = well fitted curve in either direction with a large enough effect, not every such curve was filed as active;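 note: kinase came from lysate of stimulated human HepG2 cells; signal reports phosphorylation of biotinylated GST-cJun 1-79 at Ser73 with 10 µM ATP; % is set by controls: 0 for no effect and ±100 for the full control effect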)
Summary of the method: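 Kinase buffer: 20 mM Tris-HCl pH 7.6, 10 mM MgCl2, 1 mM DTT, 0.1 mM Na3VO4, 0.01% Tween-20; ATP 10 uM. Substrate biotin-GST-cJun(1-79), enzyme from activated HepG2 lysates. Detection by Ser73 phospho-antibody AlphaScreen.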

[7] = target: 3',5'-cyclic-AMP phosphodiesterase 4B (Homo sapiens) (UniProt Q07343); test: qHTS Assay for Inhibitors of PDE-IV (AID 607; active = well fitted activation curve with a large enough effect in the main read-out, with a control signal flat, not every such curve was filed as active; note: % of control where 0% means no effect)
Chain of 3',5'-cyclic-AMP phosphodiesterase 4B (Homo sapiens) (Q07343 whole entry, looked up): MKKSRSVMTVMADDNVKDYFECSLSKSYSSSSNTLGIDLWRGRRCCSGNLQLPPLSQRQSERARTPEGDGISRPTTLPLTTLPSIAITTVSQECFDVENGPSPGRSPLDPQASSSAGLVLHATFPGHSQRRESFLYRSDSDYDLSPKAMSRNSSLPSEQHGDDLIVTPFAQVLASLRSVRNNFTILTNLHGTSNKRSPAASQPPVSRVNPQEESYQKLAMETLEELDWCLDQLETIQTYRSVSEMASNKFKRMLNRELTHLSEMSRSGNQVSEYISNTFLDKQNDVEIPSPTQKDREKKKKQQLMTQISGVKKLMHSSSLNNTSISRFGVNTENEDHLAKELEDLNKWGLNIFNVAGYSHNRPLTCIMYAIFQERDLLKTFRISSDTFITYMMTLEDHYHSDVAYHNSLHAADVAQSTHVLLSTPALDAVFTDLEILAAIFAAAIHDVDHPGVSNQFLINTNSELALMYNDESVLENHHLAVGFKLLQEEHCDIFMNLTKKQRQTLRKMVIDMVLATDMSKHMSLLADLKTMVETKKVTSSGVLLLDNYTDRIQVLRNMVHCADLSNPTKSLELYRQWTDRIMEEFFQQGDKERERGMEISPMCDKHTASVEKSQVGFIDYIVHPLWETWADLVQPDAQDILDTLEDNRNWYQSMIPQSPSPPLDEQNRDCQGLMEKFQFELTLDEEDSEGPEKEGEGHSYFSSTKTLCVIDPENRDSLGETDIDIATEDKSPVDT
Summary of the method: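 Cell-based read-out of cAMP via a modified cyclic nucleotide-gated channel and membrane potential dye (535/590 nm) in HEK293 cells expressing PDE4 endogenously. Compounds tested up to 22.9 uM final; 100 uM RO 20-1724 reference.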

[8] = target: Guanine nucleotide-binding protein G(i) subunit alpha-1 (Homo sapiens) (UniProt P63096); test: qHTS Assay for Inhibitors of RGS12 GoLoco Motif Activity (Green Fluorophore) (AID 879);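 note: 0% = labeled peptide with Gαi1 and full inhibition = labeled peptide alone without protein; negative values mean loss of peptide binding seen as reduced polarization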
Chain of Guanine nucleotide-binding protein G(i) subunit alpha-1 (Homo sapiens) (P63096 whole entry, looked up): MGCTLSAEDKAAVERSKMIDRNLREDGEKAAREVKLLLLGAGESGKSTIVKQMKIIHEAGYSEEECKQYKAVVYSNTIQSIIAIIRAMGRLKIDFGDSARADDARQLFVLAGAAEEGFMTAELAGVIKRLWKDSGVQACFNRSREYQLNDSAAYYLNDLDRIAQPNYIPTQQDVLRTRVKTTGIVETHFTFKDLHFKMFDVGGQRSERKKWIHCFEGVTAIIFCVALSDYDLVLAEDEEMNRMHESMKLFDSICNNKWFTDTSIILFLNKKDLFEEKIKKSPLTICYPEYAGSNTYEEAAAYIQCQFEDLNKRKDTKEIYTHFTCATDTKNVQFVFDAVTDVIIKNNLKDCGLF
Summary of the method: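 A drop in FITC polarization marked displacement of the FITC-tagged RGS12 GoLoco peptide (10 nM) from Gαi1 (50 nM). Compounds were incubated 10 min at room temperature in Tris pH 7.5 buffer containing 150 mM NaCl, 0.1 mM GDP and 0.05% NP40; unlabeled peptide titration served as control.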

[9] = target: Muscarinic acetylcholine receptor M1 (Rattus norvegicus) (UniProt P08482); test: qHTS Assay for Antagonists of Acetylcholine Muscarinic M1 Receptor: Measurement of IP-One Response (AID 944); note: nearly all actives have a fitted effect of over 75% in size
Chain of Muscarinic acetylcholine receptor M1 (Rattus norvegicus) (P08482 whole entry, looked up): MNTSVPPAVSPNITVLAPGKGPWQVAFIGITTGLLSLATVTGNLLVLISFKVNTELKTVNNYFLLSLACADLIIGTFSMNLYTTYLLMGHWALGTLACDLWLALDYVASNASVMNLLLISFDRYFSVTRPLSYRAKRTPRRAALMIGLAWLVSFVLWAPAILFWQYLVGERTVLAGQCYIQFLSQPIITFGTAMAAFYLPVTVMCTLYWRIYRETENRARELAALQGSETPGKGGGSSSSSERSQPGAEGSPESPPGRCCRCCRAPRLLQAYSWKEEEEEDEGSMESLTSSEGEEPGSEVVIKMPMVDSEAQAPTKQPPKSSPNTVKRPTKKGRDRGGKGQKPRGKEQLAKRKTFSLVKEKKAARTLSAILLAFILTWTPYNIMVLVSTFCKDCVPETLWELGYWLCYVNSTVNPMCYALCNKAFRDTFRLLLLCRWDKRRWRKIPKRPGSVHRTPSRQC
Summary of the method: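 Read-out: HTRF competition between d2-IP1 and Eu-cryptate anti-IP1 antibody, emission 620 and 665 nm. Stimulus was carbachol, EC80 (200 nM), for 30 min in M1-CHO cells (rat receptor), after 10 min compound pre-treatment.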

[10] = target: Pyruvate kinase (Leishmania mexicana) (UniProt Q27686); test: qHTS Validation Assay for Inhibitors of Leishmania Mexicana Pyruvate Kinase (AID 945);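 note: 0% = DMSO only neutral control wells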
Summary of the method: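 qHTS eight-point titrations against 0.2 nM LmPYK (E451W) in imidazole buffer pH 7.2 with 0.5 mM PEP, 0.1 mM ADP; 1 h, room temperature. Readout: PKLight luminescence, normalized to neutral DMSO wells.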

[11] = target: Pyruvate kinase PKM (Homo sapiens) (UniProt P14618); test: qHTS Assay for Activators of Human Muscle Pyruvate Kinase (AID 954; active = well fitted curve in the direction sought with a large enough effect, not every such curve was filed as active;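 note: 0% = uninhibited enzyme and -100% = no enzyme or full thiadiazolimine inhibition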)
Summary of the method: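 ATP production by PKM2 detected via luciferase luminescence after 1 h room-temperature reaction (0.1 nM enzyme, PEP at Km 0.5 mM, ADP 0.1 mM, pH 7.2 imidazole buffer). Inhibition scaled to no-enzyme control; activation referenced to 0.3 nM enzyme wells.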

[12] = target: Alpha-galactosidase A (Homo sapiens) (UniProt P06280); test: Counterscreen for Glucocerebrosidase Inhibitors: qHTS Assay for Human alpha-Galactosidase at pH 4.5 (AID 992); note: 0% is about no effect
Summary of the method: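 Fluorogenic 1536-well qHTS at pH 4.5 (citrate, Tween-20): 2 nM enzyme, 80 uM 4-MU-alpha-galactoside, 20 min room temperature, NaOH/glycine stop. Titration 0.7 nM to 77 uM, data normalized to no-enzyme and full-activity controls, Hill-fitted AC50.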

[13] = target: alpha-glucosidase (Oryza sativa, rice) (UniProt Q653V4); test: Counterscreen for Glucocerebrosidase Inhibitors: qHTS Assay for Rice alpha-Glucosidase at pH 5.0 (AID 997);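 note: 0% = full activity with enzyme and -100% = basal without enzyme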
Summary of the method: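 Endpoint fluorogenic assay at pH 5.0: compounds (0.7 nM to 77 uM) titrated against 4 nM rice enzyme and 400 uM 4-MU-alpha-glucoside for 20 min at room temperature; NaOH/glycine stop, read ex 365/em 440 nm, Hill-fitted AC50.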

[14] = Cytometric Cell-Based qHTS for Inhibitors of the mTORC1 Signaling Pathway in MEF (Tsc2-/-, p53-/-) Cells (AID 2660);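 note: Tsc2 and p53 null MEFs carrying empty vector with compound for 24 h; percent of cells above a phospho-rpS6 to PI ratio cutoff in each well; plate controls were DMSO for no effect and rapamycin for full effect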
Summary of the method: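 Immunofluorescence qHTS of rpS6 Ser235/236 phosphorylation: MEFs (Tsc2-/-, p53-/-) treated 24 h, 37 C, in DMEM + 10% FBS. Alexa-488 signal normalized to PI count, referenced to rapamycin (7.5 nM) and DMSO; PI cell number recorded for viability.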

[15] = High Content Imaging Cell-Based qHTS for Inhibitors of the mTORC1 Signaling Pathway in MEF (Tsc2-/-, p53-/-) Cells (AID 2666); conditions: at 38.3 µM (top of the series);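 note: percent of cells scored positive for phospho-rpS6 Ser235/236 immunostaining by imaging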
Summary of the method: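 Tsc2-/-, p53-/- MEFs (empty-vector stable) grown in DMEM + 10% FBS were exposed to compounds for 24 hrs at 37 degree Celsius, fixed, and stained with Alexa-488 anti-phospho-rpS6 Ser235/236 plus Hoechst. Imaging gave the percentage of positive cells per well.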

[16] = High Content Imaging Cell-Based qHTS for Inhibitors of the mTORC1 Signaling Pathway in MEF Cells (AID 2667);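 note: Tsc2-/- p53-/- MEFs stably re-expressing wild-type Tsc2 exposed 24 h; plate controls were DMSO wells for no effect and rapamycin control wells for full effect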
Summary of the method: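 Tsc2-/-, p53-/- MEFs stably re-expressing WT Tsc2, grown in DMEM + 10% FBS, were treated with compounds for 24 hrs at 37 degree Celsius, fixed, and stained with Alexa-488 phospho-rpS6 Ser235/236 antibody plus Hoechst; results given as % positive cells.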

[17] = Cytometry Cell-Based qHTS for Inhibitors of the mTORC1 Signaling Pathway in MEF cells (AID 2668);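 note: Tsc2-/- p53-/- mouse embryonic fibroblasts stably re-expressing wild-type Tsc2; percent cells positive for phospho-rpS6 Ser235/236 relative to propidium iodide stain; plate controls were DMSO wells for no effect and 7.5 nM rapamycin control wells for full effect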
Summary of the method: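 In MEFs grown in DMEM + 10% FBS, a 24 hrs compound exposure preceded imaging of phospho-rpS6 Ser235/236 by laser-scanning cytometry.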

[18] = target: Ubiquitin carboxyl-terminal hydrolase 2 (Homo sapiens) (UniProt O75604); test: qHTS Validation Assay for Inhibitors of Ubiquitin-specific Protease USP2a Using CHOP2 as the Reporter (AID 463106);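 note: plate controls were DMSO for no effect and full inhibition by NEM for full effect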
Summary of the method: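 Readout was coupled fluorescence (Ex 485/Em 531 nm), read 60 min after adding 25 nM final Ub-CHOP2 and 25 nM reporter substrate. Beforehand, 10 nM final USP2 core had 30 min at RT with compound in pH 8.0 buffer. Curves were fitted after normalization to NEM and flagged for artifacts using time-zero reads.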

[19] = target: DNA polymerase III PolC-type (Bacillus subtilis (strain 168)) (UniProt P13267); test: qHTS Validation Assay for the Inhibitors of DNA Replication in Gram-Positive Bacteria (AID 485295);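 note: reconstituted holoenzyme with PolC plus beta clamp SSB and primase; PicoGreen fluorescence of double-stranded DNA made on primed circular M13 template; 0% = DMSO wells and -100% = EDTA-quenched background wells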
Summary of the method: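 Inhibition of DNA synthesis by the reconstituted PolC holoenzyme, monitored through PicoGreen staining of dsDNA formed from ssM13Gori, dNTPs and NTPs, with compound preincubation and room-temperature reaction.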

[20] = target: Tumor susceptibility gene 101 protein (Homo sapiens) (UniProt Q99816); test: qHTS Validation Assay for Iinhibitors of HIV-1 Budding by Blocking the Interaction of PTAP/TSG101 (AID 485342; calls by dose curve; note: 0% is about no effect)
Chain of Tumor susceptibility gene 101 protein (Homo sapiens) (Q99816 whole entry, looked up, the tested form may be a part): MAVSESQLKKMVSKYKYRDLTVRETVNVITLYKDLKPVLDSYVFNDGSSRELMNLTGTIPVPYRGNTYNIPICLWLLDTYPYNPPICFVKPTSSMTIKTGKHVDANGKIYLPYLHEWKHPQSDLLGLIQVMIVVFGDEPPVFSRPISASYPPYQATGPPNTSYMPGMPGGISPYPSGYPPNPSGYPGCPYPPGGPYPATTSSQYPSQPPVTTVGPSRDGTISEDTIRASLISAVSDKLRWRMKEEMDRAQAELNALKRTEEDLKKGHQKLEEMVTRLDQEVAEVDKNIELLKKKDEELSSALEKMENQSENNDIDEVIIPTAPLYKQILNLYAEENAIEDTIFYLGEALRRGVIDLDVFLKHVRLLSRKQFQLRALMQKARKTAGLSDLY
Summary of the method: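 Compound wells held the Tsg101 binding domain (10 uM) and a FITC-conjugated PTAP peptide (50 nM) in buffer at pH 7.5 containing 0.15 M NaCl and 0.01% Tween 20; polarization was recorded after 20 min, r.t.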

[21] = qHTS Validation Assay to Find Inhibitors of Chronic Active B-Cell Receptor Signaling (AID 485345; active = well fitted curve in the direction sought with a large enough effect in the main read-out, with a control signal flat, not every such curve was filed as active;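 note: 0% = untreated basal cells and 100% = 10 µM MG-132 proteasome inhibitor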)
Summary of the method: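 Read-out: ratio of filter-corrected green (IkappaBalpha fusion) to red (native) luciferase signal in doxycycline-induced TMD8 cells after 4 h at 37C. Titration spanned 46 uM–3 nM; Data were normalised to basal cells and 10 uM MG-132 wells.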

[22] = target: Beta-2 adrenergic receptor (Homo sapiens) (UniProt P07550); test: qHTS validation assay of beta-arrestin-biased ligands of beta2-adrenergic receptor (AID 485366); note: 0% is about no effect
Chain of Beta-2 adrenergic receptor (Homo sapiens) (P07550 whole entry, looked up): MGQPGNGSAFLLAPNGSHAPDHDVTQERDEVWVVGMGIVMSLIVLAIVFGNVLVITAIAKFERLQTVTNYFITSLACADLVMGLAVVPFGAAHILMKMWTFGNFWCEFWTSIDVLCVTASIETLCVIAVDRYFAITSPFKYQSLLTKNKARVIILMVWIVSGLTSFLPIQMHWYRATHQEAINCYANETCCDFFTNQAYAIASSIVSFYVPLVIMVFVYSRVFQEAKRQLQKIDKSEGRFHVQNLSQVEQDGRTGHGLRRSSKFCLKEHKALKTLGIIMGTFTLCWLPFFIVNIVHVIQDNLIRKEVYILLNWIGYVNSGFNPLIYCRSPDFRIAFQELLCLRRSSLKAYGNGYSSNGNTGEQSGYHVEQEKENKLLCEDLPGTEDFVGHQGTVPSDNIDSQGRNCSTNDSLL
Summary of the method: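 Agonism was measured as beta-arrestin recruitment to recombinant beta2-AR, releasing tTA to drive luciferase. Cells were exposed for 18 hr at 37 degrees C to a series up to 46 microM. %Activity from corrected luminescence gave concentration-response curves.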

[23] = target: Thioredoxin reductase 1, cytoplasmic (Rattus norvegicus) (UniProt O89049); test: qHTS Assay for Substrates of Mammalian Selenoprotein Thioredoxin Reductase 1 (TrxR1) (AID 488772);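 note: 0% is about no effect; a drop in NADPH fluorescence below the no-compound background marks a TrxR1 substrate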
Summary of the method: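 In this dual-purpose format, potential substrates are identified from the first fluorescence read after selenite addition, not from the 8-minute delta. Rat enzyme is preincubated with NADPH and then with compound at ~22 deg C.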

[24] = target: Chromobox protein homolog 1 (Homo sapiens) (UniProt P83916); test: qHTS Validation Assay for Inhibitors of HP1-beta Chromodomain Interactions with Methylated Histone Tails (AID 488953);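 note: loss of AlphaScreen luminescence from HP1-beta binding biotinylated H3K9me3 peptide; % is set by controls: 0 for no effect and ±100 for the full control effect; nearly all actives have a fitted effect of over 50% in size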
Chain of Chromobox protein homolog 1 (Homo sapiens) (P83916 whole entry, looked up): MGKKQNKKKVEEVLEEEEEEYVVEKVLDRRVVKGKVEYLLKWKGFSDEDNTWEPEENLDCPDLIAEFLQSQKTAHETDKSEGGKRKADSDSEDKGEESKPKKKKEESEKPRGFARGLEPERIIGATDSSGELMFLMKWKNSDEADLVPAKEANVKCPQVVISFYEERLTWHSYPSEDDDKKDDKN
Summary of the method: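 AlphaScreen proximity readout: streptavidin donor and Ni-chelate acceptor beads, 10 ug/mL final, 30 min dark, RT. Complex of 50 nM HP1-beta and 50 nM b-H3(1-18)K9me3 formed 30 min, then compound-treated 30 min; PBS pH 7.4/0.01% Tween-20.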

[25] = target: Methanococcus maripaludis chaperonin (MmCpn) (UniProt Q6LX38); test: High-Throughput Screening for Modulators of Cytosolic Chaperonin Activity: MmCpn Primary Screen (AID 488978); note: 0% is about no effect
Chain of Methanococcus maripaludis chaperonin (MmCpn) (Q6LX38 1-543): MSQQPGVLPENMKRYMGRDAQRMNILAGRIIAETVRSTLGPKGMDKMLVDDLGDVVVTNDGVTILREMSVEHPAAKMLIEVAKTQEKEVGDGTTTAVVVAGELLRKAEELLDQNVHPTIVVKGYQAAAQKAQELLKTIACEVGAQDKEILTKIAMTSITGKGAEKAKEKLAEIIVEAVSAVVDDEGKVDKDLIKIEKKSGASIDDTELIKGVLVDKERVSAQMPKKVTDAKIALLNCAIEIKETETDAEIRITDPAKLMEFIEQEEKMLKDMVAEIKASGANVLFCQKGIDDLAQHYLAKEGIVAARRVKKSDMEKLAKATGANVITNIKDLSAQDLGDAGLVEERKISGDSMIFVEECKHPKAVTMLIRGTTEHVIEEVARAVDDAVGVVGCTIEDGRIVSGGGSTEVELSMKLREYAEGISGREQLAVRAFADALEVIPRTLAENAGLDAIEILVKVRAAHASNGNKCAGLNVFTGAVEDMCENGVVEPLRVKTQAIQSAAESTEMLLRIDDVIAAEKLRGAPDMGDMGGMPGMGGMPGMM
Summary of the method: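 HTRF readout (320 nm excitation, 590/665 nm emission) of ADP generated by 50 nM MmCpn hydrolysing 30 uM ATP during 10 min at 37C; compound preincubated 5 min RT.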

[26] = target: D(1A) dopamine receptor (Homo sapiens) (UniProt P21728); test: HTS Assay for Allosteric Agonists of the Human D1 Dopamine Receptor: Primary Screen for Agonists (AID 488981); note: 0% is about no effect
Chain of D(1A) dopamine receptor (Homo sapiens) (P21728 whole entry, looked up): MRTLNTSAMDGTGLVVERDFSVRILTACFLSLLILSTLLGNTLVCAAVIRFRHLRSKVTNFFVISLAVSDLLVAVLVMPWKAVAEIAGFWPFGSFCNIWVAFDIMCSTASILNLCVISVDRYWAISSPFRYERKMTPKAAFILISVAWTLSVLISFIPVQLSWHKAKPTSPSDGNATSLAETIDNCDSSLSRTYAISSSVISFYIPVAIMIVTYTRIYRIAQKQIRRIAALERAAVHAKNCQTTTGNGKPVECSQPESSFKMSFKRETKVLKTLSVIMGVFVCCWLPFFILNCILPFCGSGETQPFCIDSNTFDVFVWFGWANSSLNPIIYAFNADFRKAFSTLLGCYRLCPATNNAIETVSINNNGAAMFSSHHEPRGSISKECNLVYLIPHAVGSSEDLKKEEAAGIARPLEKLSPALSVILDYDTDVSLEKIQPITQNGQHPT
Summary of the method: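 Calcium flux in an inducible, force-coupled HEK293 Trex D1 line (overnight at 30 C): agonist mode is the 180 s kinetic read after compound; potentiator mode is the following 180 s read after dopamine at EC20.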

[27] = target: D(1A) dopamine receptor (Homo sapiens) (UniProt P21728); test: HTS Assay for Allosteric Agonists of the Human D1 Dopamine Receptor: Primary Screen for Antagonists (AID 488983);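 note: calcium flux response to an EC80 dopamine challenge measured with no-wash dye; % is set by controls: 0 for no effect and ±100 for the full control effect; nearly all actives have a fitted effect of over 65% in size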
Summary of the method: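 Calcium flux readout, no-wash dye, inducible HEK293 T-REx D1 line (force-coupled). Compound added after 10 s baseline, 180 s kinetic read; then dopamine at EC80, further 180 s read.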

[28] = Validation screen for small molecules that induce genotoxicity in human embryonic kidney (HEK293T) cells expressing luciferase-tagged ELG1 (AID 493106); note: 0% is about no effect
Summary of the method: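 qHTS format; 2,000 HEK293T ELG1-luc cells/well; 23 nL compound via pin tool; 16 hr, 37 °C/5% CO2; ONE-Glo, 30 min RT; luminescence read.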

[29] = target: ATPase family AAA domain-containing protein 5 (Homo sapiens) (UniProt Q96QE3); test: Validation screen for small molecules that inhibit ELG1-dependent DNA repair in human embryonic kidney (HEK293T) cells expressing luciferase-tagged ELG1 (AID 493107);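 note: cells co-treated with the DNA-damaging agent 5-fluorouridine alongside compound; % is set by controls: 0 for no effect and ±100 for the full control effect; inhibitors lower the ELG1-luciferase luminescence signal; nearly all actives have a fitted effect of over 70% in size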
Summary of the method: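 ELG1-luciferase HEK293T reporter; 5-fluorouridine + compound/DMSO, 16 hr, 37 °C, 5% CO2; ONE-Glo 30 min RT; luminescence read, qHTS format.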

[30] = Nrf2 qHTS screen for inhibitors: Validation (AID 493153; active = well fitted inhibition curve with a large enough effect in the main read-out, with a control signal flat, not every such curve was filed as active; for activity change, negative = inhibition: % of control where 0% means no effect); conditions: viability change: measured here: cytotoxicity max response
Summary of the method: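 Concentration-response test in A549 ARE_Fluc reporter cells (5% FBS OPTI-MEM), compound exposure 18-24 h at 37°C, 5% CO2. Cell viability measured first by CellTiter-Fluor fluorescence; ARE-driven luciferase luminescence then measured as Nrf2 activity.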

[31] = qHTS for Inhibitors of Cell Surface uPA Generation: Validation Assay (AID 493164);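 note: RAW 264.7 macrophage cells exposed to compound for 18 h; 0% is about no effect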
Summary of the method: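 Compounds are titrated over seven points (2.45 nM–38.3 uM final) onto pre-plated RAW 264.7 cells and incubated for 18 h. Retained intracellular ATP, measured with ATP-Lite, indicates blocked lethal factor entry.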

CC[N+](CC)(CC)CC
inactive: activity change, negative = inhibition [1] -0.239% | Potency [2] | activity change, negative = inhibition [3] -10.5% | Potency [4] > 46 µM | Potency [5] > 46 µM | Potency [6] | Potency [7] | outcome [8] | Potency [9] | Potency [10] | outcome [11] | outcome [12] | outcome [13] | outcome [14] | outcome [15] | Potency [16] | Potency [17] | Potency [18] | Potency [19] | outcome [20] | outcome [21] | outcome [22] | outcome [23] | Potency [24] | outcome [25] | outcome [26] | outcome [27] | Potency [28] | Potency [29] | outcome [30] | outcome [31]
-5.41%: viability change [30]
